According to the supplement of paper PMC4840960:
Structures can show the parent of a compound that is named as a salt.

These compounds were tested on E18 rat cortical neuron-glia co-culture (assay: myelination (MBP fiber length per Olig2+ nucleus), % of 1 µM DAPT response (DMSO = 0) (% of DAPT); higher = more myelination, active = 50 or more). Settings: 1 µM; treatment time: 8 days (DIV5-DIV13).
Procedure, shortened: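 Primary E18 rat cortical co-cultures (papain-dissociated, 20,000 cells/well on poly-d-lysine/laminin 96-well plates) received library compounds at 1 or 5 µM in myelination medium from DIV5 to DIV13. Cells were fixed in 4 % paraformaldehyde and immunostained for MBP and Olig2 with DAPI, and four 10X fields per well in duplicate wells were analysed. Myelination was continuous straight MBP fiber length per Olig2+ nucleus, normalised to 0.1 % DMSO (0) and a 1 µM positive control (100).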

myelination, inactive:
CC(=O)SCC(Cc1ccccc1)C(=O)NCC(=O)OCc1ccccc1 (centres undefined) [Racecadotril] -48.7, CCOC(=O)C1=C(C)NC(C)=C(C(=O)OC)C1c1cccc([N+](=O)[O-])c1 (centres undefined) [Nitrendipine] -7.81, CC(C(=O)O)c1cccc(C(=O)c2ccccc2)c1 (centres undefined) [Ketoprofen] -5.15, O=C(O)Cc1ccccc1Nc1c(Cl)cccc1Cl [Diclofenac] -25.4, COc1cc(Cc2cnc(N)nc2N)cc(OC)c1OC [Trimethoprim] -9.76, CN(C)CCOC(c1ccccc1)c1ccccc1 [Diphenhydramine] -12.1, N[C@@H](C(=O)N[C@@H]1C(=O)N2C(C(=O)O)=C(CSc3c[nH]nn3)CS[C@H]12)c1ccc(O)cc1 [Cefatrizine] -4.14, COCCCC/C(=N\OCCN)c1ccc(C(F)(F)F)cc1 [Fluvoxamine] -0.231, C[C@]12CC[C@@H]3c4ccc(O)cc4CC[C@H]3[C@@H]1CC[C@@H]2O [Estradiol] -24.6, O=C(c1ccc(OCCN2CCCCC2)cc1)c1c(-c2ccc(O)cc2)sc2cc(O)ccc12 [Raloxifene] -12.3, C[n+]1ccccc1C=NO [Pralidoxime] -7.49, Nc1c2c(nc3c1CCC3)CCCC2 [Amiridine] -26.8, NC(=O)c1cnccn1 [Pyrazinamide] -16.4, C[C@@H]1C[C@H]2[C@@H]3CCC4=CC(=O)C=C[C@]4(C)[C@@]3(F)[C@@H](O)C[C@]2(C)[C@H]1C(=O)CO [Desoximetasone] 7.66, CNC(=C[N+](=O)[O-])NCCSCc1csc(CN(C)C)n1 [Nizatidine] -8.02, O=C(O)COCCN1CCN(C(c2ccccc2)c2ccc(Cl)cc2)CC1 (centres undefined) [Virlix] -2.52, O=C1c2c(O)cc(O)cc2O[C@H](c2ccc(O)c(O)c2)[C@H]1O [Distylin] -6.73, CCC(C)(C)C(=O)O[C@H]1C[C@@H](C)C=C2C=C[C@H](C)[C@H](CC[C@@H]3C[C@@H](O)CC(=O)O3)[C@H]21 [Simvastatin] -17.5, Cc1cccc(Nc2ccccc2C(=O)O)c1C [Mefenamic Acid] -6.36, CC[N+](C)(CC)CCOC(=O)C(O)(c1ccccc1)C1CCCCC1 (centres undefined) [Oxyphenonium] -8.21, CC(C)NCC(O)COc1ccc(CCOCC2CC2)cc1 (centres undefined) [Betaxolol] -12.6, Cc1nnc(SCC2=C(C(=O)O)N3C(=O)[C@@H](NC(=O)Cn4cnnn4)[C@H]3SC2)s1 [Cefazolin] -6.67, CC1CNc2c(cccc2S(=O)(=O)N[C@@H](CCCNC(=N)N)C(=O)N2CC[C@@H](C)C[C@@H]2C(=O)O)C1 (some centres undefined) [Argatroban] -43.9, C#C[C@]1(O)CC[C@H]2[C@@H]3[C@H](C)CC4=C(CCC(=O)C4)[C@H]3CC[C@@]21C [Tibolone] -17.1, CCN(CC)CCNC(=O)c1cc(Cl)c(N)cc1OC [Metoclopramide] -6.65, COc1ccnc(C[S+]([O-])c2nc3cc(OC(F)F)ccc3[nH]2)c1OC (centres undefined) [Pantoprazole] -9.58, CC(C)NCC(O)COc1cccc2[nH]ccc12 (centres undefined) [Pindolol] -3.4, C[C@H](CS)C(=O)N1CCC[C@H]1C(=O)O [Captopril] -9.04, CN1CCN(c2nc3cc(C(F)(F)F)ccc3n3cccc23)CC1 -2.34, Fc1cncnc1 [5-fluoropyrimidine] -17.3, CNCCCN1c2ccccc2CCc2ccccc21 [Desipramine] -14.9, Cc1ccc(NC(=O)c2ccc(CN3CCN(C)CC3)cc2)cc1Nc1nccc(-c2cccnc2)n1 [Imatinib mesylate] -5.16, Clc1ccc2c(c1)CCc1cccnc1C2=C1CCNCC1 [Desloratadine] -12.9, COc1cc2nc(N3CCN(C(=O)C4CCCO4)CC3)nc(N)c2cc1OC (centres undefined) [Terazosin] 11.7, CN(CCOc1ccc(NS(C)(=O)=O)cc1)CCc1ccc(NS(C)(=O)=O)cc1 [Dofetilide] 10.4, COc1c(N2C[C@@H]3CCCN[C@@H]3C2)c(F)cc2c(=O)c(C(=O)O)cn(C3CC3)c12 [Moxifloxacin] -12.3, O=C1CN2Cc3c(ccc(Cl)c3Cl)N=C2N1 [Anagrelide hydrochloride] -1.07, Cc1c(OCC(F)(F)F)ccnc1C[S+]([O-])c1nc2ccccc2[nH]1 (centres undefined) [Lansoprazole] -17.3, CCOC(=O)O[C@]1(C(=O)OCCl)CC[C@H]2[C@@H]3CCC4=CC(=O)C=C[C@]4(C)[C@H]3[C@@H](O)C[C@@]21C [Loteprednol etabonate] -14.2
